High-throughput results deposited in PubChem by National Center for Advancing Translational Sciences (NCATS).
Rows were chosen to be rich in hits. Some 21% of all compounds tested hit in one or more screens of this group.
NS1 inh = inhibitors of influenza NS1 protein function | Potency, µM (doses to about 46.1 µM) | 270,000 compounds, 0.4% hits; calls by dose curve; also: actives are rising curves; nearly all actives have a fitted effect of over 50% in size
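A cell-based growth assay was used: compounds that relieve NS1-induced slow growth of budding yeast raise OD600. Assay medium was yeast nitrogen base with ammonium sulphate and -URA supplement, pH 6.0, with 2% galactose.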
Shiga inhibitor = inhibitors of Shiga toxin in Vero cells; Vero cells, Shiga toxin protein synthesis inhibition reporter; inhibition, % at 38.7 µM; 290,000 compounds, 9.2% hits; AID 2315; in the data active = inhibition mostly above about 28%, no sharp cut-off; inactive = mostly below about 43%
Pf growth 96h = P. falciparum growth inhibition at 96 hour, primary screen for plastid delayed-death inhibitors. AID 504834. P. falciparum luciferase reporter growth, 96 h. 320,000 compounds, 6.9% hits. Potency, µM (top dose mostly 28.7 µM), usual class: inhibitors
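96 h incubation, 37 C, 5% CO2, of luciferase-reporter P. falciparum-infected RBCs (2% hematocrit, 0.05% parasitemia final) with test compounds; endpoint luminescence.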
Pf growth 48h = P. falciparum growth inhibition at 48 hours (one generation); AID 504832; 310,000 compounds, 5.9% hits; P. falciparum luciferase growth in erythrocytes, 48 h; Potency, µM (doses to about 28.7 µM), usual class: inhibitors
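Luciferase-expressing P. falciparum in infected erythrocytes (2% hematocrit, 0.1% parasitemia final) in RPMI 1640/0.5% Albumax were exposed to compound for 48 hours at 37 C, 5% CO2; growth read as luminescence.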
CHX counter = affects cycloheximide protein synthesis inhibition readout, counter-screen; cell reporter, cycloheximide protein synthesis inhibition counterscreen; max response, %; 300,000 compounds, 12% hits; in the data active = max response mostly above about 13%, no sharp cut-off; inactive = mostly below about 14%; also: read at 38.3 µM for the half of the compounds with a filed dose
Large screens that a line does not name were inactive. Unless noted, calls follow the shape of the dose curve; as a rule, active = well fitted inhibition curve with a large enough effect; inconclusive = small, poorly fitted or top-dose-only effect, or another doubt; inactive = no such curve, though single readings can be large or run the other way.

Cc1ccc(CC(=O)Nc2ccc(C(=O)N3CCCCC3)cc2)cc1	none
Cc1cc(NC(=S)NC(=O)c2ccccc2)ccc1-c1cc2ccccc2oc1=O	none
COc1ccc(N(Cc2cc(=O)[nH]c3ccccc23)C(=O)C(C)C)cc1	Pf growth 48h inconclusive
CCCNc1nc2ccccc2c(=O)[nH]1	Pf growth 96h inconclusive (no result: NS1 inh)
Cc1ccccc1CN1CCC(Oc2ccc(C(=O)NCc3ccccn3)cc2)CC1	Pf growth 96h inconclusive, Pf growth 48h inconclusive
O=[N+]([O-])c1ccc(CSc2ccc(-c3ccccn3)nn2)cc1	none
Cc1nc2cc(-c3cccc(F)c3)nn2c(N2CCOCC2)c1C	none (no result: Shiga inhibitor, Pf growth 96h, Pf growth 48h, CHX counter)
NNC(=O)CNC(=O)C12CC3CC(CC(C3)C1)C2	none
Cc1ccc2c(c1)c1c3n2CCN(C(=O)Cn2c(-c4ccccc4)noc2=O)C3CCC1 (stereo unspecified)	NS1 inh inconclusive, Pf growth 96h 9.28µM, Pf growth 48h 0.185µM
CCCc1ccc(-c2ccc(/C=C/C(=O)O)cc2)nc1	Shiga inhibitor 61, Pf growth 96h inconclusive
COc1ccc(Oc2ncnc3sccc23)cc1	Shiga inhibitor 66, CHX counter 42 (no result: NS1 inh)
CCc1ccc(OCCNC(=O)c2cc(SC)ccc2Cl)cc1	none
COc1ccc(CC(=O)N2CCN(C(=O)Cc3ccc(OC)cc3)CC2)cc1	Pf growth 96h 3.29µM
COc1cc(/C=N/NC(=O)CN(Cc2ccccc2)S(=O)(=O)c2ccc3c(c2)OCCO3)ccc1O	NS1 inh inconclusive
O=[N+]([O-])c1ccc(N/N=C2\CC3CC=CC23)cc1 (stereo unspecified)	Shiga inhibitor 81.7, CHX counter 41.6
CC(=O)Nc1ccc(NC(=O)c2cc[n+]([O-])cc2)cc1	none
C/C(=N\NC(N)=O)c1ccccc1	none
CCN(CC)C(=O)CC(c1ccc2c(c1)OCO2)c1c(OC)cc(OC)c2ccc(=O)oc12 (stereo unspecified)	Pf growth 96h 10µM, Pf growth 48h 8.3µM
O=C(Cn1cc(C(F)(F)F)cc(Cl)c1=O)NCc1ccccc1	Shiga inhibitor 73, CHX counter 44
Cc1nc([N+](=O)[O-])cn1CC(=O)c1ccc(OC(F)(F)F)cc1	none
Cc1cc(C)cc(Oc2cc(NC(=O)c3cn(C)nc3C)cc([N+](=O)[O-])c2)c1	Pf growth 96h 8.3µM (no result: Pf growth 48h)
COc1cc2oc(=O)cc(-c3ccc(-c4ccc(OC(F)(F)F)cc4)cc3)c2c(OC)c1OC	Shiga inhibitor 70 (no result: NS1 inh, Pf growth 96h, Pf growth 48h)
Cc1cccc(N2CCN(C(=O)CSc3ccsc3[N+](=O)[O-])CC2C)c1 (stereo unspecified)	Pf growth 96h inconclusive, Pf growth 48h inconclusive
CCOC(=O)c1cccc(N)c1	none (no result: NS1 inh, Shiga inhibitor, CHX counter)
Cc1ccc(NC(=O)C(NC2CCCc3ccccc32)c2ccccc2)c([N+](=O)[O-])c1 (stereo unspecified)	Shiga inhibitor active, Pf growth 96h inconclusive, Pf growth 48h 13µM, CHX counter 22
CCOC(=O)CCNC(=O)Nc1cc2nc(C)n(Cc3cccc(Cl)c3)c2nc1C	none (no result: Pf growth 48h)
O=C(c1ccc(F)c(S(=O)(=O)N2CCOCC2)c1)N1CCc2ccccc21	Pf growth 96h inconclusive
Cc1ccc(NC(=O)CCOc2ccccc2C)cc1C	CHX counter 26
COc1cc(NS(=O)(=O)c2csc(C(N)=O)c2)cc(OC)c1	none
CC(=O)NC12CC3CC(C1)CC(C(=O)Oc1ccc(N(C)S(=O)(=O)c4cc(C)ccc4C)cc1)(C3)C2	Pf growth 96h 13µM, Pf growth 48h inconclusive (no result: NS1 inh, Shiga inhibitor, CHX counter)
COc1ccc(C(=O)N[C@H]2CCCCNC2=O)cc1OC1CCN(C(C)C)CC1	Pf growth 96h inconclusive
CC1=NN(C(=O)c2nn(C)cc2Br)C(O)(C(F)(F)F)C1 (stereo unspecified)	Shiga inhibitor 60, Pf growth 96h inconclusive, CHX counter 35
O=C(CCCN1C(=O)c2cccc3cccc(c23)C1=O)NC1CCS(=O)(=O)C1 (stereo unspecified)	Pf growth 96h 11.7µM, Pf growth 48h inconclusive
Cc1ccc(-c2csc(N3CCN(c4cc5c(cc4Cl)nc(C)n5CCN4CCCCC4)CC3)n2)cc1	Pf growth 96h 2.1µM, Pf growth 48h inconclusive
CCC(=O)N1CCc2cc(Br)cc(S(=O)(=O)CCC(=O)NCc3ccco3)c21	Pf growth 48h 8.3µM (no result: Pf growth 96h)
CCOC(=O)c1oc2cccc(O)c2c1C	Shiga inhibitor 63, CHX counter 32
Cc1ccc(C(=O)N2CCN(c3ccccc3)CC2)cc1C	Shiga inhibitor 43, CHX counter 27 (no result: Pf growth 96h)
Cc1cc(C)cc(N(C(=O)c2ccccn2)C(C(=O)NC2CCCCC2)c2ccncc2)c1 (stereo unspecified)	none
Cc1ccc(-n2c(C)c([N+](=O)[O-])c3ccc(O)c(CN(C)C)c32)cc1	NS1 inh inconclusive, Pf growth 48h 13µM (no result: Pf growth 96h)
NC(=O)CC(NC(=O)c1ccc(Br)cc1)c1ccc(N2CCN(c3ccccc3)CC2)c([N+](=O)[O-])c1 (stereo unspecified)	none
CC(C)(CO)CNC(=O)CCc1nnc(CCCc2ccccc2)o1	Pf growth 96h inconclusive, CHX counter 22
COc1cc(OC)cc(C(=O)NNC(=O)c2ccccc2Br)c1	none
COc1ccc2c(c1)[C@H]1[C@H](CO2)[C@H](c2ccccc2)[C@]2(C)C(=O)N[C@@H](C)C(=O)N12	Pf growth 96h inconclusive (no result: NS1 inh, Shiga inhibitor, CHX counter)
O=C(NNC(=S)Nc1ccccc1Cl)c1ccccc1Br	Shiga inhibitor 74.5, CHX counter 49.0
Cc1ccc(C(=O)N/C(=C\c2cccs2)C(=O)NCc2ccncc2)cc1	none
Cc1ccccc1OCC(=O)Nc1ccc2c(c1)OCCO2	Shiga inhibitor 108, CHX counter 51
CCc1ccc(N2C(=O)NC(=O)/C(=C/c3cccn3CCOc3ccc(C)cc3)C2=O)cc1	CHX counter 13
C=CCN(c1ccccc1)S(=O)(=O)c1ccc(Cl)c(C(=O)OCC(=O)c2[nH]c(C)c(C(C)=O)c2C)c1	none
CCC(=O)Nc1ccc(NC(=S)Nc2ccccc2)cc1	Pf growth 96h 12µM
CC1=NN(C(=S)Nc2ccccc2)C(C)(C)C1	Pf growth 96h inconclusive
CC(C)Nc1nc(Cl)nc(NNC(=O)C(C)Oc2ccccc2)n1 (stereo unspecified)	Pf growth 96h 1.7µM
COc1ccc(N2C(=O)CC(Sc3n[nH]c(-c4cccc(C)c4)n3)C2=O)cc1 (stereo unspecified)	Pf growth 96h inconclusive, Pf growth 48h inconclusive
CC(C)(C)NC(=O)N1CCCN(c2ccc(C(F)(F)F)cn2)CC1	none
COc1cc(-c2nc3oc4ccccc4c(=O)c3c(=O)n2Cc2ccco2)cc(OC)c1OC	Shiga inhibitor 40, Pf growth 96h inconclusive, Pf growth 48h inconclusive, CHX counter 22
CCOc1c(Br)cc(C2CC(=O)Nc3cc(OC)c(OC)cc32)cc1OC (stereo unspecified)	Pf growth 48h inconclusive
CC1CN(C)C(C)C/C1=N/Oc1ccccc1[N+](=O)[O-] (stereo unspecified)	none
Cc1ccc(S(=O)(=O)/N=C2/C=C(C3C(=O)CC(C)(C)CC3=O)C(=O)c3ccccc32)cc1	Shiga inhibitor 140.4, Pf growth 48h inconclusive, CHX counter 40.9 (no result: Pf growth 96h)
COc1ccc(C(=O)/C=C/Nc2ccc([N+](=O)[O-])cc2)cc1	Shiga inhibitor 114, CHX counter 85
COc1ccc(-c2csc(Nc3ccccc3)[n+]2CC(O)c2ccc([N+](=O)[O-])cc2)cc1 (stereo unspecified)	Pf growth 96h 1.47µM, Pf growth 48h 1.31µM, CHX counter 18.2
CC(=O)N1CC(=O)N(Cc2ccccc2)/C(=C/c2ccccc2)C1=O	none (no result: NS1 inh)
